Compound activity as filed in PubChem.
Shown are actives, neighbours in structure and some others; about 6.6% of the full set was active somewhere.
TSG101-PTAP inh: blocks PTAP/TSG101 interaction to inhibit HIV-1 budding. Q99816. Fluorescence polarization, FITC-PTAP peptide / Tsg101 binding. Potency, µM (highest dose often 115 µM), for the others: at the top dose activity change, negative = inhibition, actives largely listed as inhibitors. 340,000 tested, under 10 active; active = well fitted inhibition curve with a large enough effect in the main read-out, with a control signal flat, not every such curve was filed as active; inconclusive = small, poorly fitted or top-dose-only effect, or effect the other way, or a change in a side signal; inactive = no such curve, though single readings can be large or run the other way; also: % of control where 0% means no effect
Target sequence (Q99816 whole entry, looked up): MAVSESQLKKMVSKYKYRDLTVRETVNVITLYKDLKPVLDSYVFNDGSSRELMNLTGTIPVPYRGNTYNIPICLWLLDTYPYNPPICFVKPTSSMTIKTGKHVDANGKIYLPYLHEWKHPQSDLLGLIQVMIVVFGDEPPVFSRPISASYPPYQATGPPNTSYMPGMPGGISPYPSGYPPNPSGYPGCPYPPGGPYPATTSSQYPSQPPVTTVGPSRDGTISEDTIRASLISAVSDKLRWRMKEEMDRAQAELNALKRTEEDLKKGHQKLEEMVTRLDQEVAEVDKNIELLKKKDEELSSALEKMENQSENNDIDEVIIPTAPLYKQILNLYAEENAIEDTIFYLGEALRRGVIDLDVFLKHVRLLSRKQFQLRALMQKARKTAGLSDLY
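FP read-out: FITC-PTAP peptide, 50 nM final, binding Tsg101 binding domain, 10 uM final; 20 min, r.t.; 10 mM HEPES pH 7.5, 0.15 M NaCl, 0.01% Tween 20, 3 mM EDTA, 0.1 mM TCEP.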
RGS4 inhibitor: human RGS4 inhibition. Transcreener GDP fluorescence polarization, RGS4-accelerated GTP hydrolysis. AID 504845. hit rate 0.039% among 390,000. Potency, µM (doses to about 114 µM), inactives show top-dose activity change, negative = inhibition, hits mostly inhibitors. P49798; also: % is scaled to controls: 0 for no effect and ±100 for the full control effect; nearly all actives have a fitted effect of over 75% in size
Target sequence (P49798 whole entry, looked up): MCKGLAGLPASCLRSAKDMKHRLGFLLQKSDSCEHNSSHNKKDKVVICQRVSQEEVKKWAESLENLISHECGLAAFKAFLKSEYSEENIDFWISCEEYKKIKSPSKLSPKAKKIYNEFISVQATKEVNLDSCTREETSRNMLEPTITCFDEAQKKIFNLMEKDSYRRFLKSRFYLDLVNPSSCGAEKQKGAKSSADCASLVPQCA
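MLSMR compounds (23 nl, pin-transferred) preincubated 10 min at room temperature with a 500nM (2x) first reagent, then RGS4 at 900nM (2x) plus Transcreener GDP mix added; fluorescence polarization (620/688 nm) read before and after 90 min at 30 °C.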
KB-V1 MDR tox: kills drug-selected multidrug resistant KB-V1 cells; KB-V1 MDR cells viability, CellTiter-Glo, 72 h; Potency, µM (doses to about 46.1 µM), actives largely listed as cytotoxic; hit rate 3.4% among 400,000; also: % is scaled to controls: 0 for no effect and ±100 for the full control effect; nearly all actives have a fitted effect of over 60% in size
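In this primary screen, KB-V1 cells overexpressing P-gp are incubated with library compounds (lowest to highest concentration) for 72 h at 37 degrees C before a luminescent ATP viability read.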
MCF10A rerep: inducers of DNA re-replication in MCF 10A breast cells | MCF 10A DNA re-replication, Hoechst nuclear intensity, 48 h | Potency, µM (titrated, usually from 46.1 µM), inactives show top-dose activity, positive = re-replication, usual class: activators | hit rate 2.9% among 350,000 | AID 624296; also: % of control where 0% means no effect; nearly all actives have a fitted effect of over 50% in size
SW480 rerep: DNA re-replication induction in SW480 cells; SW480 DNA re-replication, Hoechst DNA content imaging, 48 h; Potency, µM (doses to about 46.1 µM), for inactives: at the highest dose re-replication activation, most hits filed as activators; AID 624297; hit rate 1.8% among 340,000; also: % of control where 0% means no effect; nearly all actives have a fitted effect of over 55% in size
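SW480 cells exposed to compounds for 48 hr at 37 C, 5% CO2, then Hoechst-stained 40 min. Nuclear DNA content imaged by fluorescence scanning (405 nm excitation, 500-530 nm emission); re-replication scored as increased high-intensity nuclei.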
KB-3-1 cytotox: KB-3-1 parental cell cytotoxicity. hit rate 1.4% among 400,000. Potency, µM (doses to about 46.1 µM), most hits filed as cytotoxic. KB-3-1 viability, CellTiter-Glo ATP luminescence, 72 h; also: % is scaled to controls: 0 for no effect and ±100 for the full control effect; nearly all actives have a fitted effect of over 60% in size
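Cytotoxicity measured as CellTiter-Glo luminescence after 72 h at 37 C. Compound titrations were pinned onto drug-naive KB-3-1 parental adenocarcinoma cells grown in DMEM with 10% FBS, and normalized data fitted to concentration-response curves.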
An asterisk follows results filed as active; i = inactive; ? = inconclusive; nt = not tested or not shown; [ ] = dose if it differs, or a comment. Unless noted, calls follow the shape of the dose curve; as a rule, active = well fitted curve in the direction sought with a large enough effect; inconclusive = small, poorly fitted or top-dose-only effect, or another doubt; inactive = no such curve, though single readings can be large; an effect the other way counts as inactive or inconclusive. Potency is read from the fitted curve at half-maximal effect.

SMILES | TSG101-PTAP inh | RGS4 inhibitor | KB-V1 MDR tox | MCF10A rerep | SW480 rerep | KB-3-1 cytotox
COc1ccc(C(=O)CC(=O)C(=O)NCCc2cccc(C)c2)cc1 | -1% | -31% | ? | 18µM* | ? | i
CCOc1ccc(N2CC(c3nc4ccccc4n3Cc3cccc(Cl)c3)CC2=O)cc1 (stereo not given) | nt | 13% | i | nt | nt | i
Fc1ccc(-c2csc(-c3ccncc3)n2)cc1 | -2% | -38% | i | -3% | -2% | i
C=C(C)COc1ccc(-c2[nH]ncc2-c2ccc(OC)cc2)c(O)c1 | -7% | -12% | i | ? | 13% | i
COc1ccc(NS(=O)(=O)c2cccc3nonc23)c(OC)c1 | -2% | -12% | ? | -6% | 0.52µM* | i
CCOC(=O)C1CCN(CC(C)(C)NS(=O)(=O)c2ccc(Cl)cc2)CC1 | 0% | -2% | i | 15µM* | 10% | i
COC(=O)C1=CN(c2ccc(F)cc2)C(N)=C(C#N)C1c1cccc(F)c1 (stereo not given) | nt | nt | 8.2µM* | nt | nt | ?
CCC(=O)N1CCc2cc(S(=O)(=O)NCCC(=O)NCc3ccc(C)cc3)ccc21 | nt | -11% | i | nt | nt | i
O=C(COc1ccc(Cl)cc1)Nc1ncc([N+](=O)[O-])s1 | 0% | -28% | 13µM* | ? | -2% | ?
COc1cc(NC(=O)c2cccc(Cl)c2Cl)ccc1NC(=O)c1cc2ccccc2o1 | nt | 2% | i | nt | nt | i
Cc1ccc(-c2c[n+](CC(=O)OCc3ccccc3)c3n2CCC3)cc1 | 1% | 14% | i | ? | 9.2µM* | i
O=C(N1CCN(c2ccccc2F)CC1)C12CC3CC(CC(C3)C1)C2 | -2% | -2% | 18µM* | ? | 11% | i
CCn1c(NC(=O)c2ccc(F)cc2)c2ccccc2nc1=O | 1% | -4% | 10µM* | 23% | -11% | ?
COc1cccc(-n2nnc3c(=O)n(Cc4ccc(Cl)cc4)cnc32)c1 | -2% | 11% | 15µM* | 11% | -7% | i
COc1ccc(Cn2c(CO)cnc2SCc2ccc(C)cc2)cc1 | nt | -46% | i | nt | nt | i
COc1cc2sc(-c3ccccc3OC)c(-c3ccc(OCCN4CCCCC4)cc3)c2cc1OC | -5% | 5% | ? | ? | -4% | ?
Cc1ccc(-n2c(-c3ccccc3)c[n+]3c2CCc2ccccc2-3)c(C)c1 | -5% | 0% | i | 22% | 26% | 4.6µM*
CCN1CCN(CCNC(=O)c2ccc3c(c2)N(Cc2ccc(F)cc2)C(=O)/C(=C/c2ccccc2)S3)CC1 | -6% | -19% | ? | ? | ? | ?
CC(C)NC(=S)NNc1ncnc2sc3c(c12)CC(C)(C)OC3 | 0% | -26% | i | -5% | 4% | i
C[C@@H](C[C@@H](O)[C@H](O)C(C)(C)O)[C@@H]1CC[C@]2(C)C3=CC[C@H]4C(C)(C)C(=O)CC[C@]4(C)[C@H]3CC[C@@]12C | -3% | 1% | ? | ? | 2% | ?
O=C(COC(=O)C12CC3CC(CC(O)(C3)C1)C2)NCc1ccco1 | nt | 2% | nt | nt | nt | nt
O=C(Nc1nnc(-c2ccccc2)s1)C1CCCN(C(=O)c2ccoc2)C1 (stereo not given) | nt | ? | i | nt | nt | i
Cc1ccc(C2(C(=O)N3CCC(n4nc(-c5ccccc5)oc4=O)CC3)CC2)cc1 | -3% | -10% | i | 21µM* | -27% | i
Cn1c(SCc2ccc(F)cc2)nc2ccc(C(=O)NCc3ccc(F)cc3)cc21 | nt | 25% | i | nt | nt | i
COc1ccc(Br)cc1/C=N/NC(=O)c1ccco1 | 0% | -14% | i | -2% | 10% | i
SMILES | TSG101-PTAP inh | RGS4 inhibitor | KB-V1 MDR tox | MCF10A rerep | SW480 rerep | KB-3-1 cytotox
O=C(CCS(=O)(=O)c1ccc(F)cc1)Nc1nc(-c2ccncc2)cs1 | -1% | ? | i | 18µM* | ? | i
O=C(Nc1ccc(Cl)cn1)c1ccc(-c2ccc(Cl)c(Cl)c2)o1 | -4% | -31% | i | 18µM* | 1% | i
COc1ccc(CN(CCC(c2ccc(F)cc2)C2CCOC(C)(C)C2)C(=O)c2ccco2)cc1 (stereo not given) | -3% | -1% | ? | 23µM* | 5% | ?
[2H]c1c([2H])c([2H])c(-c2nc(N3CCCCCC3)sc2C(=O)c2ccccc2)c([2H])c1[2H] | 0% | 21% | i | 7.3µM* | ? | i
Cc1cccc(Nc2nc(NCc3ccco3)c3ccccc3n2)c1 | 3% | -12% | 15µM* | ? | ? | ?
COc1ccccc1CNc1ccc(-c2nc(C)no2)cc1[N+](=O)[O-] | nt | 7% | ? | nt | nt | ?
C=CCC[C@@H](Cc1ccc(F)cc1)C(=O)OC[C@H](Cc1c[nH]c2ccccc12)NC(=O)[C@H](CC=C)CC(=O)N(CCO)Cc1ccccc1 | -4% | -2% | i | ? | ? | i
Cc1ccc(Cn2c(=N)c(C(=O)NCC3CCCO3)cc3c(=O)n4cccc(C)c4nc32)cc1 (stereo not given) | -5% | -7% | i | 21µM* | 8.2µM* | i
N#Cc1c(-c2ccccc2Cl)c2c([nH]c1=O)-c1ccccc1OC2 | -5% | 2% | i | 4.1µM* | 18µM* | i
CCCCc1ccc(NC(=O)CSc2nc(=O)n(CCN(CC)CC)c3c2CCCC3)cc1 | -6% | 7% | 26µM* | 26% | ? | ?
COc1cc(C(=O)Nc2nccs2)ccc1OCc1c(C)noc1C | -7% | -16% | i | ? | -5% | i
CSC1=NC(C)(C)C=C(/C=C/c2ccc(Cl)cc2Cl)N1 | 1% | -45% | i | ? | 15µM* | ?
CN(C(=O)CSc1nc2ccccc2c(=O)n1-c1ccc(F)cc1F)C1CCS(=O)(=O)C1 (stereo not given) | 0% | -4% | i | -1% | 0% | i
CSc1ccc(Cn2c(C)c(C(=O)NCc3ccc(C(C)C)cc3)sc2=O)cc1 | nt | nt | 16µM* | nt | nt | 18µM*
N#CCn1c2ccccc2c2nc3ccccc3nc21 | 0% | 4% | i | ? | ? | i
CC(c1ccccc1)c1nnc(NC(=O)c2ccc3c(c2)OCO3)s1 (stereo not given) | -1% | -13% | 15µM* | ? | 15µM* | ?
